HCV inhibitor = qHTS Assay for Inhibitors of Hepatitis C Virus (HCV) | Huh7.5.1 HCVcc-Cre infection, luciferase reporter, 44 h | Potency, µM (top dose mostly 41.8 µM), for inactives: at the highest dose activity change, negative = inhibition, usual class: inhibitors | actives 3.4% (n = 340,000) | AID 651820, 2012; active = well fitted inhibition curve with a large enough effect; inconclusive = small, poorly fitted or top-dose-only effect, or another doubt; inactive = no such curve, though single readings can be large or run the other way; note: potency is the fitted concentration of half-maximal effect
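Reporter virus HCVcc-Cre (~0.5 moi) infects cells exposed to compound; seeding density 1,000 cells/well with 4 h settling beforehand. Luminescence, 15 sec read, taken 44 h post-infection following a 15 min RT substrate incubation.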
Marburg entry inh = qHTS for inhibitors of binding or entry into cells for Marburg Virus | Marburg virus pseudotyped entry inhibition, cell reporter | Potency, µM (top dose mostly 37.8 µM), inactives show at the highest dose activity change, negative = inhibition, usual class: inhibitors | actives 1.8% (n = 300,000) | AID 540276, 2011; calls by dose curve; tested in HEK293 cells; note: potency is the fitted concentration of half-maximal effect
HCMV antiviral = qHTS Assay for inhibitors of the human cytomegalovirus (HCMV); HFF cells, HCMV-luciferase reporter, 72 h; hits give low values; activity change, negative = inhibition, % at 57.5 µM; actives 4.5% (n = 410,000); AID 1259415, 2018; in the data active = activity change below about -60%; inconclusive = no clear call, values can overlap the other calls; inactive = above about -39%
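Screen run at 2 compound doses on HFFs infected with reporter HCMV, MOI 1 PFU/cell. Luciferase activity from cell lysates at 72 h post infection gave inhibition relative to buffer-only and Salinomycin wells.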
Lassa entry inh = qHTS for Inhibitors of binding or entry into cells for Lassa Virus; actives 1.2% (n = 300,000); AID 540256, 2011; Potency, µM (titrated, usually from 37.9 µM), without a hit: at the top dose activity change, negative = inhibition, actives largely listed as inhibitors; Lassa virus pseudotype entry inhibition, cell reporter; calls by dose curve; tested in HEK293 cells; note: potency is the fitted concentration of half-maximal effect; nearly all actives have a fitted effect of over 50% in size
FMDV antiviral = High Throughput Screening for Foot and Mouth Disease Virus Antivirals | actives 1.2% (n = 410,000) | AID 1159524, 2015 | Potency, µM (titrated, usually from 57.9 µM), for the others: at the highest dose activity change, negative = inhibition, actives largely listed as inhibitors | FMDV antiviral cell-based qHTS; calls by dose curve; tested in HEK293T cells; note: read-out not given here; potency is the fitted concentration of half-maximal effect; nearly all actives have a fitted effect of over 45% in size
Numbers without * were called inactive; ? = inconclusive; . = no result shown; ! = a repeat was not active; [ ] = remark or other dose. Only some compounds are listed: those with a hit (about 7.9% of all), similar ones and a draw of the others. % is set by controls: 0 for no effect and ±100 for the full control effect.

SMILES | HCV inhibitor | Marburg entry inh | HCMV antiviral | Lassa entry inh | FMDV antiviral
CN(c1ccccc1)c1nc(N)c([N+](=O)[O-])c(Nc2ccc(F)cc2)n1 | ? | . | -14.5 | . | -14.9%
CCN1CCN(C(=O)C23CCC(C)(C(=O)C2Br)C3(C)C)CC1 (configuration not stated) | -21.6% | . | -19.9 | . | -12.9%
S=C(NCc1cccs1)Nc1cc(Cl)cc(Cl)c1 | ? | ? | -100.0* | -5.3%[46.1 µM] | 1.2%
Cc1cccc(Oc2ccc(N)cc2)c1 | ? | 23.3% | 60.6 | -1.1% | 0.0%
N#C/C(=C\c1coc2ccc(O)cc2c1=O)C(=O)Nc1nc2ccccc2s1 | ? | . | -73.1* | . | ?
COc1cc(/C=N/Nc2nc(C)nc3c2cnn3-c2ccccc2)ccc1O | 11.2µM* | 11.2µM* | -34.3 | ? | -1.3%
Cc1ccc(S(=O)(=O)NCc2ccc(C(=O)NCCN(Cc3ccccc3)C(C)C)cc2)cc1 | ? | 11.2µM* | ? | -29.1%[46.1 µM] | 0.0%
OCC1CCCN(c2nc(CN3CCCCC3)nc3scc(-c4ccccc4)c23)C1 (configuration not stated) | ? | ? | ? | ? | 0.0%
Cc1ccc2cc(CN(Cc3ccc4c(c3)OCO4)Cc3nnnn3Cc3ccco3)c(=O)[nH]c2c1 | 15.8µM*! | ? | ? | ? | 0.8%
COc1ccccc1NC(=O)COn1nnc2ccc(S(=O)(=O)N3CCOCC3)cc21 | ? | 8.0%[46.1 µM] | -62.8* | 4.2% | -14.0%
COc1ccc2c(c1)[C@@H](NC(C)=O)[C@H](C)[C@@H](c1ccccc1)N2C(=O)Nc1ccc(C(F)(F)F)cc1 | . | . | -26.6 | . | .
Cc1cc(C)cc(NC(=O)/C(C#N)=C/c2cn(CC(=O)NCc3ccco3)c3ccccc23)c1 | ? | ? | -85.0* | ? | ?
CC1=Nc2cc(C(=O)NC3CCCC3)ccc2Sc2ccc(C)cc21 | . | ? | -93.4* | -33.0%[46.1 µM] | -2.2%
CCc1cccc(CC)c1NC(=S)NCCc1c(C)[nH]c2ccccc12 | ? | ? | -70.7* | ? | 16.3%
CCCCC(=O)Nc1ccc2c(c1)oc1ccccc12 | ? | -1.0% | 158.8 | ? | 59.7%
O=C(COc1ccc(Br)cc1)Nc1ccc(NC(=O)c2ccccc2)cc1 | . | -28.7% | -68.5* | -0.9% | 39.7%
CC(C)(C)c1ccc([C@@H](O)CCCN2CCC(C(O)(c3ccccc3)c3ccccc3)CC2)cc1 | . | -17.7% | . | . | .
COC(=O)c1ccccc1S(=O)(=O)N1CCCC(c2nc3c(nnn3Cc3ccc(C)cc3)c(=O)[nH]2)C1 (configuration not stated) | 16.7% | -1.6%[46.1 µM] | -77.5* | ? | -22.3%
CCc1ccc2c(c1)/C(=C/C(=O)c1cccs1)C(=O)N2 | 22.4µM* | ? | -99.1* | ? | 20µM*
Cc1ccccc1NS(=O)(=O)c1ccc(C(=O)N2CCN(c3ccccn3)CC2)cc1 | ? | ? | -30.6 | -19.3%[46.1 µM] | -20.0%
Cc1cccc(CN2[C@@H](CC(C)C)COCCS2(=O)=O)c1 | 10.7% | . | -6.0 | . | -2.6%
Cc1cc(C(=O)CSc2nc3ccccc3o2)c(C)n1CC1CCCO1 (configuration not stated) | ? | ? | -69.8* | ? | ?
COc1ccc([C@H]2C(C#N)=C(SC)NC3=C2C(=O)CC(C)(C)C3)cc1 | . | -8.3% | . | . | .
CN1CCN(C2=Nc3ccccc3Oc3ccc(Cl)cc32)CC1 | -0.5%[8.37 µM] | 11.6µM* | -22.1 | -26.6% | -20.2%
O=C(N/N=C/c1cc(Cl)ccc1O)c1ccc(Br)cc1 | 3.16µM* | ? | -101.9* | 10µM* | 6.1%
SMILES | HCV inhibitor | Marburg entry inh | HCMV antiviral | Lassa entry inh | FMDV antiviral
Cc1ccc(NC(=O)c2c(C)oc3c2C2=NCCN2C=N3)cc1F | . | . | -11.7 | 1.6%[46.1 µM] | -0.8%
O=C(CSc1nnc(Cn2nnc3ccccc32)o1)Nc1ccc(Cl)cc1 | 12.1% | 8.3% | -9.7 | 23.4% | 8.7%
Cc1cc(C(=O)Nc2ccc(CC(=O)O)cc2)c(C)o1 | 15.8% | ? | -23.4 | ? | -21.1%
COC(=O)c1cc(=O)n(Cc2cccs2)c(=Nc2ccc(F)cc2)s1 | ? | . | -28.6 | . | ?
Cc1ccc(S(=O)(=O)N2[C@@H](Cc3ccccc3)CO[C@H]2CC(=O)c2ccc(F)cc2)cc1 | . | . | 54.7 | . | -15.8%
COc1ccc(Sc2cccc3c2S(=O)(=O)N([C@H](C)c2ccccc2)C[C@@H](COCc2ccccc2)O3)cc1OC | . | . | -27.1 | . | .
COc1cccc(/C=C2\SC(=S)N(CCC(=O)NCCc3ccc(O)cc3)C2=O)c1 | ? | ? | -100.4* | ? | -0.2%
CCc1ccc(-c2nc(SCC(=O)NCC3CCCO3)c(-c3ccc(F)cc3)[nH]2)cc1 (configuration not stated) | . | -13.1%[46.1 µM] | -28.8 | -14.2%[46.1 µM] | 3.0%
CCC1CN(C(=O)Nc2ccccc2F)c2cc(C)ccc2O1 (configuration not stated) | . | . | 11.0 | -9.4%[46.1 µM] | -16.7%
Nc1ccn([C@@H]2O[C@H](CN=C3NS(=O)(=O)c4ccccc43)[C@@H](O)[C@H]2O)c(=O)n1 | . | . | 22.3 | . | -8.5%
COc1ccc(N2CCN(Cc3nc4c(c(=O)[nH]c(=O)n4C)n3Cc3ccccc3C)CC2)cc1 | . | 1.1%[46.1 µM] | -4.7 | 5.7%[46.1 µM] | -15.9%
Cc1ccc(S(=O)(=O)N(C)c2ccc(OCC(=O)NCC3(N(C)C)CCCCC3)cc2)cc1 | ? | ? | ? | -0.1% | -19.0%
CC(=NCC1CCCO1)C1=C(O)CC(C)(C)CC1=O (configuration not stated) | 3.3% | -16.3% | -62.4* | 4.9% | -24.4%
CCOc1ccc(NC(=O)c2cc(S(=O)(=O)NC3CCCC3)ccc2F)cc1 | . | . | -60.5* | -1.1%[46.1 µM] | 14.3%
O=C(CN1C(=O)c2ccccc2S1(=O)=O)c1cccc(Br)c1 | -2.7% | ? | -31.7 | 1.26µM* | 10µM*
O=C(Nc1cccc(C(=O)O)c1)/C(=C/c1ccc([N+](=O)[O-])cc1)NC(=O)c1ccccc1 | 12.2% | . | 23.7 | . | -16.7%
COCCCNC(=S)Nc1ccc(S(=O)(=O)Nc2cc(OC)nc(OC)n2)cc1 | 10.7% | -10.8% | 38.5 | 1.7% | 20.7%
CCOc1cccc2sc(N(CCCN(C)C)C(=O)c3ccc(C(=O)c4ccccc4)cc3)nc12 | ? | ? | -77.3* | ? | -10.9%
CC(Sc1ccc(S(=O)(=O)N2CCCCC2)cn1)C(N)=O (configuration not stated) | . | . | 17.3 | . | 0.0%
CC(=O)OC1CC2C(C)(C)C(=O)[C@@H]3OC3[C@@]2(C)C2CC[C@]3(C)C(=CC(=O)OC3c3ccoc3)[C@]12C (some centres not stated) | . | . | . | . | -12.2%
N#C/C(=C\c1ccc(-c2cc(Cl)ccc2Cl)o1)C(=O)Nc1cccc2ncccc12 | . | ? | . | 3.66µM* | .
Cc1ccc(S(=O)(=O)n2cccc2/C=C/[N+](=O)[O-])cc1 | . | . | -97.7* | . | 15.8µM*
O=C(O)c1cnnc2ccccc12 | -8.7% | -4.1%[46.1 µM] | 1.4 | 9.7%[46.1 µM] | 5.7%

Bioassay records (PubChem BioAssay)
